{
  "source": "PubChem BioAssay (NCATS)",
  "note": "Records with an inconclusive call do not appear. Calls of active or inactive are those of the source. Calls follow the shape of the dose curve; as a rule, active = well fitted cell-killing curve with a large enough effect; inconclusive = small, poorly fitted or top-dose-only effect, or effect the other way; inactive = no such curve, though single readings can be large or run the other way. Potency is read from the fitted curve at half-maximal effect.",
  "data": [
    {"assay": "Quantitative High-Throughput drug screen in 47 multiple myeloma cell lines against the NCATS MIPE library collection: OPM2_DSMZ cell viability assay (AID 1919872); also: nearly all actives have a fitted effect of over 30% in size", "conditions": "OPM2 myeloma viability, CellTiter-Glo ATP luminescence, 48 h; series mostly up to 45.8 µM; viability (% of DMSO): at the top concentration", "in_short": "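Myeloma cell lines, 500 cells per well, exposed to MIPE 4.0 library compounds for 48 h at 37C, 5% CO2. Viability from ATP by CellTiter-Glo luminescence; normalised to DMSO (100%) and media-only (0%) wells.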", "values": [
      {"smiles": "CC(C)(O)c1cc2nc(-c3cnc(N)nc3)nc(N3CCOCC3)c2s1", "Potency": "187 nM (active)"},
      {"smiles": "CN[C@H]1CCc2cc(OC)c(OC)c(OC)c2-c2ccc(OC)c(=O)cc21", "Potency": "1.7 nM (active)"},
      {"smiles": "O=C(C=Cc1c(C(=O)O)[nH]c2cc(Cl)cc(Cl)c12)Nc1ccccc1", "viability (% of DMSO)": "104% (inactive)"},
      {"smiles": "CN1CC[C@@H](c2c(O)cc(O)c3c(=O)cc(-c4ccccc4Cl)oc23)[C@@H](O)C1", "Potency": "118 nM (active)"},
      {"smiles": "Cc1[nH]c2ccccc2c1CCNCc1ccc(C=CC(=O)NO)cc1", "Potency": "93.5 nM (active)"},
      {"smiles": "COc1cccc(Nc2c(C(N)=O)cnc3c(C)cc(S(=O)(=O)c4cccc(C(=O)N(C)C)c4)cc23)c1", "viability (% of DMSO)": "88.6% [at 23.2 µM] (inactive)"},
      {"smiles": "Cc1cc(Nc2cc(N3CCN(C)CC3)nc(C=Cc3ccccc3)n2)n[nH]1", "Potency": "8550 nM (active)"},
      {"smiles": "CC(C)[C@H](C(=O)Nc1ccc(C(=O)NO)cc1)c1ccccc1", "Potency": "833 nM (active)"},
      {"smiles": "Nc1ccn([C@@H]2O[C@H](CO)[C@H](O)C2(F)F)c(=O)n1", "viability (% of DMSO)": "88.9% (inactive)"},
      {"smiles": "CN(C)c1nc(Cc2ccc(NC(=O)c3ccc4ccccc4c3)cc2)nc(Cl)c1CC(=O)O", "viability (% of DMSO)": "108% (inactive)"},
      {"smiles": "Cc1ccc(CN2CCNCC2)cc1NC(=O)CNc1ccc(F)c(F)c1", "viability (% of DMSO)": "104% (inactive)"},
      {"smiles": "CCC1=C[C@@H]2CN(C1)Cc1c([nH]c3ccccc13)[C@@](C(=O)OC)(c1cc3c(cc1OC)N(C)[C@@H]1[C@@](O)(C(=O)OC)[C@H](OC(C)=O)[C@]4(CC)C=CCN5CC[C@]31[C@@H]54)C2", "Potency": "16.6 nM (active)"},
      {"smiles": "COC(=O)Nc1nc2ccc(C(=O)c3ccc(F)cc3)cc2[nH]1", "Potency": "935 nM (active)"},
      {"smiles": "O=C(CCCCCCC(=O)Nc1ccc([C@H]2O[C@@H](CSc3nc(-c4ccccc4)c(-c4ccccc4)o3)C[C@@H](c3ccc(CO)cc3)O2)cc1)NO", "Potency": "20900 nM (active)"},
      {"smiles": "Cc1cn2c(-c3cn[nH]c3)cnc2c(Nc2ccc(C(=O)N3CCNCC3)cc2F)n1", "Potency": "23500 nM (active)"},
      {"smiles": "COc1ccc(CC2c3cc(OC)c(OC)cc3CC[N+]2(C)CCC(=O)OCCCCCOC(=O)CC[N+]2(C)CCc3cc(OC)c(OC)cc3C2Cc2ccc(OC)c(OC)c2)cc1OC", "note": "(stereo not drawn)", "viability (% of DMSO)": "116% [at 5.15 µM] (inactive)"},
      {"smiles": "CS(=O)(=O)c1ccc(-c2cnc(N)c(C(=O)Nc3ccccc3)n2)cc1", "viability (% of DMSO)": "74.3% (inactive)"},
      {"smiles": "COc1ccc2c(OCc3nnc4ccc(-c5ccccc5)nn34)ccnc2c1", "viability (% of DMSO)": "96.5% (inactive)"}
    ]}
  ]
}
